{"source": "PubChem BioAssay AID430", "about": "(Sanford-Burnham Center for Chemical Genomics, 2006)", "note": "In all, about 63,000 compounds went through this assay and about 1,100 (1.7%) were called active. Cut-off read from the data, not from the text of the source: active = cytotoxicity above about 50%; inactive = the rest. Shown is part of a subset that was picked to be rich in actives. Entries with a potency or affinity are not part of this list."}
{"experiment": "cytotoxicity in HPDE-C7 cells, cell-based, fluorescence, HTS (AID 430);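 note: cells exposed to compound for 48 hours before viability readout; 0% = vehicle and 100% = reference cytotoxic drug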", "conditions": "HPDE-C7 pancreatic duct cells viability, at 10 µM, hits give high values"}
{"smiles": "COc1cc(Cn2c(-c3nonc3N)nc3ccccc32)ccc1C", "cytotoxicity": "30.4% (inactive)"}
{"smiles": "COc1ccc(-c2oc(/N=C/N3CCOCC3)c(C#N)c2-c2ccc(OC)cc2)cc1", "cytotoxicity": "-7.7% (inactive)"}
{"smiles": "COC(=O)c1ccc(Cl)c(NS(=O)(=O)c2ccc3c(c2)OCCO3)c1", "cytotoxicity": "55.7% (active)"}
{"smiles": "CCOC(=O)c1[nH]c(C)c(C(=O)Nc2ccccc2F)c1C", "cytotoxicity": "43.6% (inactive)"}
{"smiles": "CCn1c(SCC(=O)N(C(C)C)C(C)C)nnc1-c1cc2ccccc2cc1O", "cytotoxicity": "-2.4% (inactive)"}
{"smiles": "N#Cc1nc(-c2ccc(OCc3ccccc3)cc2)oc1NCCN1CCOCC1", "cytotoxicity": "-1% (inactive)"}
{"smiles": "Cc1ccc(Nc2nc(CSc3nnnn3-c3ccccc3)cs2)cc1", "cytotoxicity": "32.1% (inactive)"}
{"smiles": "CC1CCCN(C(=O)CSc2nnc(-c3cccnc3)n2C2CCCCC2)C1", "note": "(configuration not stated)", "cytotoxicity": "-23.2% (inactive)"}
{"smiles": "CCN(c1cccc(C(F)(F)F)c1)S(=O)(=O)c1ccc2c(c1)CCN2C(=O)C1CC1", "cytotoxicity": "-11.3% (inactive)"}
{"smiles": "COC(=O)c1cc2c(cc1Cl)SC(=NCCCN1CCOCC1)NS2(=O)=O", "cytotoxicity": "-1.2% (inactive)"}
{"smiles": "CCOc1cccc(/C(O)=C2/C(=O)C(=O)N(CCOC)C2c2ccc(C)o2)c1", "note": "(configuration not stated)", "cytotoxicity": "-8% (inactive)"}
{"smiles": "Cn1c(=O)c2c(SCC(=O)N3CCC(Cc4ccccc4)CC3)nc(C3CC3)nc2n(C)c1=O", "cytotoxicity": "-3.8% (inactive)"}
{"smiles": "CCOC(=O)c1cc(NC(=O)Nc2ccc(OC)c(OC)c2)c(C)nc1C", "cytotoxicity": "5.7% (inactive)"}
{"smiles": "CC(C)C1Cc2c(sc3c2c(=O)n(Cc2ccccc2)c2nncn32)CO1", "note": "(configuration not stated)", "cytotoxicity": "7.1% (inactive)"}
{"smiles": "COc1ccc(CCn2c(N)c(C(=O)NCc3ccco3)c3nc4ccccc4nc32)cc1OC", "cytotoxicity": "32.4% (inactive)"}
{"smiles": "CN(Cc1ccccc1)C(=O)CCS(=O)(=O)c1ccc2c(c1)n(C)c(=O)c(=O)n2C", "cytotoxicity": "-7% (inactive)"}
{"smiles": "O=C(CC(SCCO)c1ccc(F)cc1)c1ccco1", "note": "(configuration not stated)", "cytotoxicity": "3.7% (inactive)"}
{"smiles": "CCN1CCN(C(C(=O)NC2CCCC2)c2ccc(Cl)cc2)CC1", "note": "(configuration not stated)", "cytotoxicity": "9.1% (inactive)"}
{"smiles": "O=C(CSc1ncnc2c1oc1ccccc12)Nc1cccc(C(F)(F)F)c1", "cytotoxicity": "2.9% (inactive)"}
{"smiles": "COc1ccccc1C1C=C(c2ccc(C)cc2)Nc2nnnn21", "note": "(configuration not stated)", "cytotoxicity": "-0.5% (inactive)"}
{"smiles": "Cc1cc2cc(CNC(=O)c3ccc(Br)o3)ccc2n1C", "cytotoxicity": "-1.5% (inactive)"}
{"smiles": "COc1cccc(-c2cc(C(=O)N3CCCc4ccccc43)no2)c1", "cytotoxicity": "-19.5% (inactive)"}
{"smiles": "CC(C)c1nc2oc3c(NCC4CCCO4)ncnc3c2c2c1COC(C)(C)C2", "note": "(configuration not stated)", "cytotoxicity": "-14.6% (inactive)"}
{"smiles": "COc1ccccc1N1CC(O)=C(c2nc3ccccc3c(=O)[nH]2)C1=N", "cytotoxicity": "26.8% (inactive)"}
{"smiles": "COc1ccc(Nc2nc(-c3sc(N)nc3C)cs2)cc1", "cytotoxicity": "46.6% (inactive)"}
{"smiles": "COc1cccc(-c2cc(C(=O)N3CCN(c4ncccn4)CC3)c3ccccc3n2)c1", "cytotoxicity": "-4.1% (inactive)"}
{"smiles": "COc1ccc(NC(=O)c2ccc(COc3ccccc3Br)o2)cc1OC", "cytotoxicity": "36.6% (inactive)"}
{"smiles": "Cc1ccc(-c2nnc3n2N=C(c2ccccc2)CS3)cc1", "cytotoxicity": "-4.2% (inactive)"}
{"smiles": "Cc1ccccc1-c1cc(-c2ccccc2O)n[nH]1", "cytotoxicity": "25.4% (inactive)"}
{"smiles": "O=C(Nc1cccnc1)c1ccc(COc2ccccc2Br)o1", "cytotoxicity": "23.7% (inactive)"}
{"smiles": "O=C(c1ccc(S(=O)(=O)N2CCOCC2)cc1)N1CCc2ccccc2C1", "cytotoxicity": "-7.6% (inactive)"}
{"smiles": "Cc1[nH]c2ccc(-c3nnc(SCC(=O)c4ccc(F)cc4)o3)cc2c1C", "cytotoxicity": "1.7% (inactive)"}
{"smiles": "CCOC(=O)c1[nH]c2ccc(F)cc2c1NC(=O)CN1CCc2cc(OC)c(OC)cc2C1", "cytotoxicity": "-3.8% (inactive)"}
{"smiles": "CCOC(=O)c1ccc(NC(=O)CCc2nc(-c3ccccc3Cl)no2)cc1", "cytotoxicity": "74.8% (active)"}
{"smiles": "Cc1nnc(NC(=O)c2ccc(-c3cccc(C(F)(F)F)c3)o2)s1", "cytotoxicity": "-13.1% (inactive)"}
{"smiles": "CCCNC(=O)NC(=O)COC(=O)c1ccc(OC)c(S(=O)(=O)N2CCCc3ccccc32)c1", "cytotoxicity": "0.1% (inactive)"}
{"smiles": "CCC(C)NCC(O)COCc1ccc(Cl)cc1", "note": "(configuration not stated)", "cytotoxicity": "9.9% (inactive)"}
{"smiles": "O=c1[nH]c(Cc2ccccc2)nc2c1oc1ccccc12", "cytotoxicity": "-7.5% (inactive)"}
{"smiles": "O=c1cc(-c2ccccc2)[nH]c2nc3ccccc3n12", "cytotoxicity": "34.3% (inactive)"}
{"smiles": "CCSc1nnc(NC(=O)CSc2nnc(Cc3cccn3C)n2-c2ccc(C)cc2)s1", "cytotoxicity": "39.6% (inactive)"}
{"smiles": "Cc1cccc2cc3c(nc12)SC(=NCC1CCCO1)N(Cc1ccco1)C3", "note": "(configuration not stated)", "cytotoxicity": "53.7% (active)"}
{"smiles": "CCOc1cccc(CN2CCN(c3cccc(C(F)(F)F)c3)CC2)c1O", "cytotoxicity": "-3.2% (inactive)"}
{"smiles": "C=CCOc1nc2c(c(=O)n(C)c(=O)n2C)n1Cc1ccc(Cl)cc1", "cytotoxicity": "59.6% (active)"}
{"smiles": "O=S(=O)(c1cccc2cccnc12)N1CCc2ccccc21", "cytotoxicity": "-5.3% (inactive)"}
{"smiles": "O=C(CSc1n[nH]c(-c2ccccc2O)n1)N1CCCc2ccccc21", "cytotoxicity": "2.3% (inactive)"}
{"smiles": "CCC(=O)Nc1nc(C)nc(C)c1C(C)=O", "cytotoxicity": "-5.6% (inactive)"}
{"smiles": "C/C=C/COc1nc2c(c(=O)n(C)c(=O)n2C)n1C", "cytotoxicity": "-4% (inactive)"}
{"smiles": "COc1ccc(-c2cc(C(F)(F)F)nc(NC3CCCC3)n2)cc1OC", "cytotoxicity": "24.7% (inactive)"}
{"smiles": "CCOC(=O)c1c(C)c(C(=O)Nc2ccc3c(c2)OCCO3)c(C)n1CC", "cytotoxicity": "17.2% (inactive)"}
{"smiles": "CCOc1ccc(C(=O)N2CCc3cc(OC)c(OC)cc3C2)cc1OCC", "cytotoxicity": "18.6% (inactive)"}
{"smiles": "CC(=O)N1CCc2cc(S(=O)(=O)CCC(=O)NCc3ccc4c(c3)OCO4)ccc21", "cytotoxicity": "-4.4% (inactive)"}
{"smiles": "CC(C)Cc1nc(N2CCOCC2)c(C#N)c2c1CCC2", "cytotoxicity": "74.1% (active)"}
{"smiles": "COCc1cc(=O)[nH]c(Nc2nc3ccccc3o2)n1", "cytotoxicity": "34.6% (inactive)"}
{"smiles": "Cc1cccc(N2CCN(C(=O)C3CCCN(S(=O)(=O)c4c(C)noc4C)C3)CC2)c1C", "note": "(configuration not stated)", "cytotoxicity": "-2% (inactive)"}
{"smiles": "CCOC(=O)Cn1c(=O)n(Cc2ccco2)c(=O)c2ccc(C(=O)NCCc3ccccc3)cc21", "cytotoxicity": "7.2% (inactive)"}
{"smiles": "c1ccc(CCn2nnnc2C(c2cccs2)N2CCOCC2)cc1", "note": "(configuration not stated)", "cytotoxicity": "3.6% (inactive)"}
{"smiles": "OCCN1CCN(c2nc(-c3ccccc3)c3cc(Cl)ccc3n2)CC1", "cytotoxicity": "67.2% (active)"}
{"smiles": "CCN(CC)CCCN1C(=O)C(=O)/C(=C(/O)c2ccc(OC)c(Cl)c2)C1c1ccco1", "note": "(configuration not stated)", "cytotoxicity": "4.6% (inactive)"}
{"smiles": "Cn1c(=O)c2c(nc(N3CCCCC3)n2CCSc2nc3ccccc3o2)n(C)c1=O", "cytotoxicity": "-14.5% (inactive)"}
{"smiles": "CCCc1cc(=O)oc2cc(C)cc(OC(=O)c3ccco3)c12", "cytotoxicity": "11.7% (inactive)"}
{"smiles": "c1ccc2[nH]c(CSc3nnc(-c4ccncc4)o3)nc2c1", "cytotoxicity": "3.2% (inactive)"}
{"smiles": "C=C(C)COc1ccc(-c2nc(N)ncc2Oc2ccccc2OC)c(O)c1", "cytotoxicity": "0.9% (inactive)"}
{"smiles": "Cc1ccccc1-n1c(SCc2cc(=O)n3ccccc3n2)nc2[nH]ncc2c1=O", "cytotoxicity": "-8% (inactive)"}
{"smiles": "O=C(NC1CCCC1)C1CCCN1C(=O)Nc1ccccc1Cl", "note": "(configuration not stated)", "cytotoxicity": "-20.3% (inactive)"}
{"smiles": "COc1ccccc1-c1nnc2sc(-c3cc4ccccc4o3)nn12", "cytotoxicity": "56.2% (active)"}
{"smiles": "CCNC(=O)C1CC(=O)N(c2ccc(Br)cc2)C1", "note": "(configuration not stated)", "cytotoxicity": "-12.4% (inactive)"}
{"smiles": "FC(F)(F)c1cc(-c2cccs2)nc(N2CCOCC2)n1", "cytotoxicity": "-7.3% (inactive)"}
{"smiles": "Clc1ccc(-c2ccc(-c3nn4c(-c5ccco5)nnc4s3)o2)cc1", "cytotoxicity": "-11.9% (inactive)"}
{"smiles": "O=C(Nc1ccc2c(c1)CCC2)c1cnn2c1NC(c1ccco1)CC2C(F)(F)F", "note": "(configuration not stated)", "cytotoxicity": "-4.4% (inactive)"}
{"smiles": "O=C(O)C1C2CCC(C2)C1C(=O)Nc1nc2ccccc2s1", "note": "(configuration not stated)", "cytotoxicity": "-5.1% (inactive)"}
{"smiles": "COc1cc(Br)cc(/C=N/c2ncn[nH]2)c1O", "cytotoxicity": "88.6% (active)"}
{"smiles": "O=C(c1ccco1)N1CCN(C(=O)N2c3ccccc3Sc3ccccc32)CC1", "cytotoxicity": "73.2% (active)"}
{"smiles": "CC1CCN(C(=O)CNC(=O)Cn2ccc3ccccc3c2=O)CC1", "cytotoxicity": "-13.9% (inactive)"}
{"smiles": "Cc1cc(-c2csc(N)n2)c(C)n1CCc1ccccc1", "cytotoxicity": "78.3% (active)"}
{"smiles": "COc1ccc(-c2nc(C(N)=O)c3[nH]c(=O)n(-c4ccccc4OC)c3n2)c(OC)c1", "cytotoxicity": "-6.2% (inactive)"}
{"smiles": "COc1cc(C2C(C#N)=C(C)NC3=C2C(=O)CC(C)(C)C3)cc(OC)c1O", "note": "(configuration not stated)", "cytotoxicity": "3.7% (inactive)"}
{"smiles": "CC1=NOC2(C1)N(C)c1ccccc1C2(C)C", "note": "(configuration not stated)", "cytotoxicity": "-10.1% (inactive)"}
{"smiles": "O=C(c1ccco1)N1CCN(c2nc(C3CC3)nc3sc4c(c23)CCCC4)CC1", "cytotoxicity": "53.5% (active)"}
{"smiles": "O=C(CCN1CCc2ccccc2C1)Nc1ccc2c(c1)OCO2", "cytotoxicity": "2.3% (inactive)"}
{"smiles": "O=c1[nH]c2ccc(S(=O)(=O)N3CCCCC3)cc2[nH]1", "cytotoxicity": "-1.4% (inactive)"}
{"smiles": "CCOC(=O)CN1C(=O)C(=O)c2cccc(C)c21", "cytotoxicity": "-46.9% (inactive)"}
{"smiles": "O=C(c1cnn2ccccc12)N(Cc1ccco1)C1CCCC1", "cytotoxicity": "-3.3% (inactive)"}
{"smiles": "Cc1cccc(CS(=O)(=O)Cc2ccc(C(=O)NCc3cccnc3)o2)c1", "cytotoxicity": "-7.1% (inactive)"}
{"smiles": "Cc1cc(C)n(-c2nnc(C)n2/N=C/c2ccccc2OCc2ccccc2Cl)n1", "cytotoxicity": "34.5% (inactive)"}
{"smiles": "COc1cccc(C2=NOC(C(=O)NC(C)C)C2)c1", "note": "(configuration not stated)", "cytotoxicity": "-3.9% (inactive)"}
{"smiles": "COCCN1CSC(=S)N(Cc2ccco2)C1", "cytotoxicity": "50.6% (active)"}
{"smiles": "O=C1CCC(=O)N1CC(=O)N1c2ccccc2Sc2ccccc21", "cytotoxicity": "-7.4% (inactive)"}
{"smiles": "Cc1ccc2c(c1)c1c(n2CC(O)Cn2c(C)nc3ccccc32)/C(=N\\O)CCC1", "note": "(configuration not stated)", "cytotoxicity": "113% (active)"}
{"smiles": "COC(=O)CN1C(=O)C(O)(CC(=O)c2ccc(C)cc2)c2ccccc21", "note": "(configuration not stated)", "cytotoxicity": "-28.9% (inactive)"}
{"smiles": "O=C(Nc1ccccc1N1CCN(C(=O)c2ccc(Cl)cc2)CC1)c1cc2ccccc2o1", "cytotoxicity": "-2.7% (inactive)"}
{"smiles": "Nc1nnnn1/N=C/C=C/c1ccccc1", "cytotoxicity": "-7.1% (inactive)"}
{"smiles": "CCNc1nc(N2CCCCC2)nc(-n2nnc(C(=O)OCC)c2C)n1", "cytotoxicity": "-22.1% (inactive)"}
{"smiles": "CSc1nc(-c2ccco2)nn1C(=O)c1ccco1", "cytotoxicity": "-12.1% (inactive)"}
{"smiles": "CC(C)Sc1nc2c(cnn2-c2ccccc2)c(=O)[nH]1", "cytotoxicity": "-15.9% (inactive)"}
{"smiles": "CCOC(=O)Cn1c(-c2nonc2NC(=O)c2ccccc2F)nc2ccccc21", "cytotoxicity": "41.5% (inactive)"}
{"smiles": "CCOC(=O)c1ccc(N=c2sc(C(=O)OC)cc(=O)n2C2CC2)cc1", "cytotoxicity": "23.6% (inactive)"}
{"smiles": "Cc1ccc(Cl)cc1NC(=O)CC(O)(C(F)(F)F)C(F)(F)F", "cytotoxicity": "51.2% (active)"}
{"smiles": "CCN1CCN(CCNC(=O)c2cn(C(C)c3ccccc3F)nn2)CC1", "note": "(configuration not stated)", "cytotoxicity": "-5.9% (inactive)"}
{"smiles": "Cc1nc2ccccc2c(=O)n1/N=C/c1ccc(O)cc1", "cytotoxicity": "33.8% (inactive)"}
{"smiles": "Cc1cc(C)n2nc(SCC#N)nc2n1", "cytotoxicity": "1.5% (inactive)"}
{"smiles": "Cc1nn2c(-c3ccc(Cl)cc3Cl)nnc2s1", "cytotoxicity": "-9.3% (inactive)"}
{"smiles": "COc1ccc(C(=O)CSc2nnc(-c3ccccc3)o2)cc1", "cytotoxicity": "-13.3% (inactive)"}
